Measurements as given in the supplement of paper PMC12494721.
Counter-ions that a name gives are not always drawn.

Experiments:
Settings in all cases: incubation time: 27 h, anaerobic, 37 °C;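 for the amine columns active = adjusted P below 0.05 in both replicates with a change the same way and a mean fold change under 0.8 or over 1.25; inactive = the rest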
[1] = test system: Clostridium sporogenes DSM 1664; experiment: growth (OD595) fold change vs plate DMSO controls (fold change (ratio)); higher = more growth
Outline: (§1)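 Shaken 96-well cultures in mGAM, grown anaerobically for 27 h at 37 °C, were read at 595 nm. OD came from blank-subtracted readings, corrected for background with 20 µM compound solutions in water and scaled by a calibration factor of 5. Growth is the fold change versus the plate's median DMSO control. Values average 2 biological replicates, and any fold change above 1.5 is NA.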

[2] = test system: Escherichia coli IAI1; experiment: as above
Outline: as §1

[3] = test system: Klebsiella aerogenes DSM 30053; experiment: as above
Outline: as §1

[4] = test system: Ruminococcus gnavus DSM 108212; experiment: as above
Outline: as §1

[5] = test system: Klebsiella aerogenes DSM 30053; experiment: fold change of Histamine concentration vs plate DMSO controls (fold change (ratio)); higher = more amine produced, active = hit call of the paper (significant change in both replicates, either direction)
Outline: (§2)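 Anaerobic mGAM cultures of four gut bacterial strains were grown at 37 °C for 27 h in 80 µL wells, starting at OD 0.1 before 1:1 dilution. Compounds were at 20 µM final (sweeteners 50 µM). Whole cultures were extracted with cold acetonitrile/methanol containing 0.1% formic acid and centrifuged. Amines were quantified by LC–triple-quadrupole MS (dynamic MRM) against external calibration curves and drift-corrected within batch. Each value is the fold change versus plate DMSO controls, averaged over 2 biological replicates.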

[6] = test system: Clostridium sporogenes DSM 1664; experiment: fold change of Tryptamine concentration vs plate DMSO controls (fold change (ratio)); higher = more amine produced, active = hit call of the paper (significant change in both replicates, either direction)
Outline: as §2

[7] = test system: Ruminococcus gnavus DSM 108212; experiment: as above
Outline: as §2

[8] = test system: Escherichia coli IAI1; experiment: fold change of Putrescine concentration vs plate DMSO controls (fold change (ratio)); higher = more amine produced, active = hit call of the paper (significant change in both replicates, either direction)
Outline: as §2

[9] = test system: Klebsiella aerogenes DSM 30053; experiment: as above
Outline: as §2

[10] = test system: Escherichia coli IAI1; experiment: fold change of Cadaverine concentration vs plate DMSO controls (fold change (ratio)); higher = more amine produced, active = hit call of the paper (significant change in both replicates, either direction)
Outline: as §2

[11] = test system: Klebsiella aerogenes DSM 30053; experiment: as above
Outline: as §2

[12] = test system: Ruminococcus gnavus DSM 108212; experiment: fold change of 2-Phenylethylamine concentration vs plate DMSO controls (fold change (ratio)); higher = more amine produced, active = hit call of the paper (significant change in both replicates, either direction)
Outline: as §2

| SMILES | growth [1] | growth [2] | growth [3] | growth [4] | fold change of Histamine concentration [5] | fold change of Tryptamine concentration [6] | fold change of Tryptamine concentration [7] | fold change of Putrescine concentration [8] | fold change of Putrescine concentration [9] | fold change of Cadaverine concentration [10] | fold change of Cadaverine concentration [11] | fold change of 2-Phenylethylamine concentration [12] |
| --- | --- | --- | --- | --- | --- | --- | --- | --- | --- | --- | --- | --- |
| O=C(c1ccc(F)cc1)C1CCN(CCn2c(=O)[nH]c3ccccc3c2=O)CC1 [Ketanserin tartrate hydrate] (20 µM) | 1.21 | 0.974 | 1.02 | 1.06 | 1.05 (inactive) | 1.18 (inactive) | 1.01 (inactive) | 1.03 (inactive) | 1.02 (inactive) | 0.963 (inactive) | 1.02 (inactive) | 1.02 (inactive) |
| Cc1c(-c2ccccc2)oc2c(C(=O)OCCN3CCCCC3)cccc2c1=O [Flavoxate hydrochloride] (20 µM) | 1.09 | 1.01 | 1.06 | 1.14 | 1.01 (inactive) | 1.05 (inactive) | 1.03 (inactive) | 1 (inactive) | 1 (inactive) | 1.03 (inactive) | 1 (inactive) | 1.02 (inactive) |
| CC(C)(C)NC[C@H](O)COc1ccccc1C1CCCC1 [Penbutolol sulfate] (20 µM) | 0.971 | 1.21 | 0.985 | 0.952 | 1.02 (inactive) | 1.03 (inactive) | 1.11 (inactive) | 1.1 (inactive) | 0.997 (inactive) | 1.02 (inactive) | 0.98 (inactive) | 1.25 (inactive) |
| COc1ccc2cc(CCC(C)=O)ccc2c1 [Nabumetone] (20 µM) | 1 | 0.792 | 1.01 | 0.995 | 0.912 (inactive) | 0.926 (inactive) | 0.944 (inactive) | 0.871 (inactive) | 0.974 (inactive) | 1.09 (inactive) | 1.01 (inactive) | 0.946 (inactive) |
| COc1cccc(CCc2ccccc2OCC(CN(C)C)OC(=O)CCC(=O)O)c1 (stereo not drawn) [Sarpogrelate hydrochloride] (20 µM) | 1.19 | 0.978 | 1.02 | 0.991 | 0.977 (inactive) | 0.989 (inactive) | 0.97 (inactive) | 1.02 (inactive) | 0.999 (inactive) | 1.03 (inactive) | 0.996 (inactive) | 0.961 (inactive) |
| CCC(=O)O[C@]1(C(=O)CCl)[C@@H](C)C[C@H]2[C@@H]3CCC4=CC(=O)C=C[C@]4(C)[C@@]3(F)[C@@H](O)C[C@@]21C [Clobetasol propionate] (20 µM) | 1.36 | 1.06 | 1.06 | 0.908 | 0.98 (inactive) | 1.02 (inactive) | 0.96 (inactive) | 0.988 (inactive) | 1.02 (inactive) | 1.01 (inactive) | 0.999 (inactive) | 0.936 (inactive) |
| CC(=O)OC[C@H]1O[C@@H]([S-])[C@H](OC(C)=O)[C@@H](OC(C)=O)[C@@H]1OC(C)=O.CCP(CC)CC.[Au+] [Auranofin] (20 µM) | 0.978 | 1.02 | 0.951 | 0.00158 | 0.65 (active) | 0.49 (active) | 0.05 (active) | 0.925 (inactive) | 0.89 (inactive) | 0.996 (inactive) | 0.972 (inactive) | 0.0596 (active) |
| CN1CCN(C2Cc3ccccc3Sc3ccc(Cl)cc32)CC1 (stereo not drawn) [Octoclothepin maleate salt] (20 µM) | 0.962 | 0.98 | 0.941 | 0.931 | 1.01 (inactive) | 1.05 (inactive) | 0.848 (inactive) | 1.06 (inactive) | 1 (inactive) | 1.1 (inactive) | 0.99 (inactive) | 0.992 (inactive) |
| COCC(=O)O[C@]1(CCN(C)CCCc2nc3ccccc3[nH]2)CCc2cc(F)ccc2[C@@H]1C(C)C [Mibefradil hydrochloride] (20 µM) | 1.05 | 0.996 | 1 | 0.967 | 0.954 (inactive) | 0.999 (inactive) | 0.925 (inactive) | 1.02 (inactive) | 1.01 (inactive) | 1.02 (inactive) | 1 (inactive) | 0.908 (inactive) |
| Fc1ccc(C(c2ccc(F)cc2)N2CCN(C/C=C/c3ccccc3)CC2)cc1 [Flunarizine dihydrochloride] (20 µM) | 1.15 | 1.05 | 1.1 | 0.897 | 0.894 (inactive) | 1.05 (inactive) | 0.851 (inactive) | 1.07 (inactive) | 0.981 (inactive) | 0.979 (inactive) | 1.04 (inactive) | 0.977 (inactive) |
| CC(C)OC(=O)C(C)(C)Oc1ccc(C(=O)c2ccc(Cl)cc2)cc1 [Fenofibrate] (20 µM) | 1.12 | 1.04 | 1.04 | 1.36 | 0.941 (inactive) | 1.03 (inactive) | 1.05 (inactive) | 1.03 (inactive) | 0.984 (inactive) | 1.03 (inactive) | 1.01 (inactive) | 1.05 (inactive) |
| CN(C)CCC(c1ccccc1)c1ccccn1 (stereo not drawn) [Pheniramine maleate] (20 µM) | 1.03 | 0.982 | 0.985 | 0.784 | 1.02 (inactive) | 0.954 (inactive) | 0.877 (inactive) | 0.896 (inactive) | 1.01 (inactive) | 1.27 (active) | 0.986 (inactive) | 0.798 (inactive) |
| Cc1cn([C@H]2C=C[C@@H](CO)O2)c(=O)[nH]c1=O [Stavudine] (20 µM) | 0.967 | 0.807 | 0.99 | 0.994 | 1.04 (inactive) | 0.97 (inactive) | 1.01 (inactive) | 0.927 (inactive) | 1.04 (inactive) | 1.21 (inactive) | 0.991 (inactive) | 1.02 (inactive) |
| CN1CCN(CCCN2c3ccccc3Sc3ccc(S(=O)(=O)N(C)C)cc32)CC1 [Thioproperazine dimesylate] (20 µM) | 0.886 | 0.986 | 1.12 | 1.15 | 0.898 (inactive) | 1.03 (inactive) | 0.963 (inactive) | 0.969 (inactive) | 0.976 (inactive) | 0.99 (inactive) | 1.01 (inactive) | 1.06 (inactive) |
| Clc1ccc2c(c1)CCc1cccnc1C2=C1CCNCC1 [Desloratadine] (20 µM) | 0.922 | 0.981 | 0.992 | 0.972 | 1.07 (inactive) | 1.11 (inactive) | 0.962 (inactive) | 1 (inactive) | 1.01 (inactive) | 0.976 (inactive) | 0.987 (inactive) | 1.02 (inactive) |
| COC(=O)Nc1nc2cc(C(=O)c3ccccc3)ccc2[nH]1 [Mebendazole] (20 µM) | 1.04 | 1 | 1.11 | 0.629 | 0.962 (inactive) | 0.982 (inactive) | 1.01 (inactive) | 1.03 (inactive) | 0.987 (inactive) | 0.998 (inactive) | 1 (inactive) | 1.03 (inactive) |
| CC(C)CC(=O)N[C@H](C(=O)N[C@H](C(=O)N[C@@H](CC(C)C)[C@@H](O)CC(=O)N[C@@H](C)C(=O)N[C@@H](CC(C)C)[C@@H](O)CC(=O)O)C(C)C)C(C)C [Pepstatin A] (20 µM) | 1.1 | 1 | 1 | 1.06 | 1.02 (inactive) | 1.06 (inactive) | 1.05 (inactive) | 0.953 (inactive) | 1.01 (inactive) | 0.961 (inactive) | 0.999 (inactive) | 1.06 (inactive) |
| CCCCCCCC/C=C\CCCCCCCCCCCC(=O)O [Erucic acid] (20 µM) | 0.975 | 1 | 1.04 | 1.06 | 1.02 (inactive) | 1.1 (inactive) | 0.851 (inactive) | 0.981 (inactive) | 1.01 (inactive) | 1.06 (inactive) | 0.99 (inactive) | 0.86 (inactive) |
| CC(CCc1ccccc1)NCC(O)c1ccc(O)c(C(N)=O)c1 (stereo not drawn) [Labetalol hydrochloride] (20 µM) | 1.09 | 0.963 | 0.974 | 0.85 | 0.944 (inactive) | 1 (inactive) | 0.967 (inactive) | 1.01 (inactive) | 0.996 (inactive) | 0.923 (inactive) | 1 (inactive) | 0.939 (inactive) |
| Cc1ccc(S(=O)(=O)NC(=O)NN2CCCCCC2)cc1 [Tolazamide] (20 µM) | 0.935 | 1.09 | 1.04 | 1.19 | 0.975 (inactive) | 1.02 (inactive) | 1.14 (inactive) | 1.05 (inactive) | 0.974 (inactive) | 1.02 (inactive) | 1.02 (inactive) | 1.18 (inactive) |
| CCOc1nc2cccc(C(=O)OCc3oc(=O)oc3C)c2n1Cc1ccc(-c2ccccc2-c2noc(=O)[nH]2)cc1 [Azilsartan medoxomil] (20 µM) | 1.04 | 1 | 0.984 | 1.1 | 1.04 (inactive) | 1.01 (inactive) | 1.07 (inactive) | 1.02 (inactive) | 1.01 (inactive) | 0.997 (inactive) | 0.999 (inactive) | 1.03 (inactive) |
| CC[C@@]1(O)C(=O)OCc2c1cc1n(c2=O)Cc2cc3c(CN(C)C)c(O)ccc3nc2-1 [Topotecan] (20 µM) | 1.08 | 1.03 | 0.991 | 0.99 | 1.1 (inactive) | 0.992 (inactive) | 0.998 (inactive) | 1.01 (inactive) | 0.994 (inactive) | 0.961 (inactive) | 1 (inactive) | 1.01 (inactive) |
| OCC(CO)N[C@H]1C[C@](O)(CO)[C@@H](O)[C@H](O)[C@H]1O [Voglibose] (20 µM) | 1.03 | 1.05 | 1.03 | 1.17 | 1.02 (inactive) | 1.06 (inactive) | 1.06 (inactive) | 0.984 (inactive) | 0.99 (inactive) | 0.917 (inactive) | 1.01 (inactive) | 1.09 (inactive) |
| CN(C)[C@@H]1C(=O)C(C(=O)NCNCCCC[C@H](N)C(=O)O)=C(O)[C@@]2(O)C(=O)C3=C(O)c4c(O)cccc4[C@@](C)(O)[C@H]3C[C@@H]12 [Lymecycline] (20 µM) | 0.746 | 1.23 | 0.995 | 0.941 | 1.05 (inactive) | 0.933 (inactive) | 0.996 (inactive) | 1.2 (inactive) | 1.03 (inactive) | 1.11 (inactive) | 0.999 (inactive) | 1.02 (inactive) |
